For 13 compounds, composite z-score and z-score results are on record in PubChem BioAssay.

Calls of active or inactive are those of the source.

Assay [1] in a line: binders of probe aFSTL3 on microarray, primary screen, stem cell growth factor project, biochemical, small-molecule microarray, fluorescence 635/667 (AID 1064).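 Also: measures binding of the biotinylated anti-FSTL3 antibody to printed compounds.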 Particulars: higher = more signal.
Assay [2] is described as follows: binders from COS7 lysate, DM2A8 probe, primary screen, torsin A project, cell lysate, small-molecule microarray, fluorescence 635/667 (AID 1065). Particulars: higher = more signal, COS7 lysate expressing mutant human TOR1A.
The nature of assay [3]: binders of probe aFGF2 on microarray, primary screen, stem cell growth factor project, biochemical, small-molecule microarray, fluorescence 635/667 (AID 1067).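 Also: measures binding of biotinylated aFGF2 protein to printed compounds on slides; z-score merges feature fluorescence and signal-to-noise across triplicate slides.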 Particulars: higher = more signal.
A short description of assay [4]: binders of probe aFGF10 on microarray, primary screen, stem cell growth factor project, biochemical, small-molecule microarray, fluorescence 635/667 (AID 1071).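 Also: score merges 667 nm spot intensity and signal to noise from triplicate slides.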 Particulars: higher = more signal.
Assay [5] concerns the target Neurogenic locus notch homolog protein 2 (Homo sapiens) (UniProt Q04721). Briefly: Notch2 binders on small-molecule microarrays, primary screen, biochemical, small-molecule microarray, 635 nm fluorescence, stem cell growth factors (AID 1073). Particulars: Notch2 binding, higher = more signal.
Assay [6] addresses Pro-neuregulin-1, membrane-bound isoform (Homo sapiens) (UniProt Q02297). Briefly: NRG1 binders on small-molecule microarrays, primary screen, psychiatric disease protein project, biochemical, small-molecule microarray, fluorescence 635/667 (AID 1075).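 Also: score combines 667 nm spot fluorescence with signal to noise.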 Particulars: NRG1 binding, 635 nm fluorescence, higher = more signal.
Assay [7] deals with Neuregulin-1 EGF-like domain. Kind of assay: binders of neuregulin-1 EGF-like domain, primary screen, biochemical, small-molecule microarray, 635 nm fluorescence (AID 1081).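 Also: binding of the protein to compounds printed on small-molecule microarray slides.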 The conditions noted are these: small-molecule microarray binding, higher = more signal.
Assay [8] in a line: FRG1 promoter luciferase signal modulators, primary screen, FRG1 inhibition for FSHD, cell-based, C2C12 myotubes, firefly/Renilla luciferase, luminescence (AID 1084). The conditions noted are these: higher = more signal, called active from +8 up or from −8 down.
The nature of assay [9]: binders of probe aFST on microarray, primary screen, stem cell growth factor project, biochemical, small-molecule microarray, fluorescence 635/667 (AID 1086).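 Also: score merges 667 nm fluorescence with signal-to-noise of each printed compound spot.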 Particulars: higher = more signal.
A short description of assay [10]: binders of probe aHhip on microarray, primary screen, stem cell growth factor project, biochemical, small-molecule microarray, fluorescence 635/667 (AID 1087).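 Also: score merges spot fluorescence at 667nm with spot signal to noise ratio.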 Particulars: higher = more signal.

Pro-neuregulin-1, membrane-bound isoform (Homo sapiens), sequence (Q02297 whole entry, looked up, the tested form may be a part, canonical isoform): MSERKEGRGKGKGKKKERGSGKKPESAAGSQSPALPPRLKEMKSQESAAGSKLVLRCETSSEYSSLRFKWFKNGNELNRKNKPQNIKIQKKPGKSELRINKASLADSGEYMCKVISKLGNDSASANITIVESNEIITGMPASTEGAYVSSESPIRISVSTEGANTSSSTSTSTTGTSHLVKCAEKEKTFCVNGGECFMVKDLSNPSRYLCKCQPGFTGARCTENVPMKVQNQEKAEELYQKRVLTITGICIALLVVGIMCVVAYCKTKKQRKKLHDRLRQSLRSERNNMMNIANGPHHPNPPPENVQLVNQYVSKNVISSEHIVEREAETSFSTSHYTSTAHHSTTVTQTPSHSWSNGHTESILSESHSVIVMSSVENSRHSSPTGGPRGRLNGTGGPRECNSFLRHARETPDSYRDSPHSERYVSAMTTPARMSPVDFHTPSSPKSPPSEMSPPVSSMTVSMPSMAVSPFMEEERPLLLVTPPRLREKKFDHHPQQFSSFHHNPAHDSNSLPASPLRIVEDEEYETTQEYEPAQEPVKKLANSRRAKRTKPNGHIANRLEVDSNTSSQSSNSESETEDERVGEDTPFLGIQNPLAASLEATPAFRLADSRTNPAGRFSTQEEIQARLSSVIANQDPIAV
Neurogenic locus notch homolog protein 2 (Homo sapiens), sequence (Q04721 whole entry, looked up, canonical isoform): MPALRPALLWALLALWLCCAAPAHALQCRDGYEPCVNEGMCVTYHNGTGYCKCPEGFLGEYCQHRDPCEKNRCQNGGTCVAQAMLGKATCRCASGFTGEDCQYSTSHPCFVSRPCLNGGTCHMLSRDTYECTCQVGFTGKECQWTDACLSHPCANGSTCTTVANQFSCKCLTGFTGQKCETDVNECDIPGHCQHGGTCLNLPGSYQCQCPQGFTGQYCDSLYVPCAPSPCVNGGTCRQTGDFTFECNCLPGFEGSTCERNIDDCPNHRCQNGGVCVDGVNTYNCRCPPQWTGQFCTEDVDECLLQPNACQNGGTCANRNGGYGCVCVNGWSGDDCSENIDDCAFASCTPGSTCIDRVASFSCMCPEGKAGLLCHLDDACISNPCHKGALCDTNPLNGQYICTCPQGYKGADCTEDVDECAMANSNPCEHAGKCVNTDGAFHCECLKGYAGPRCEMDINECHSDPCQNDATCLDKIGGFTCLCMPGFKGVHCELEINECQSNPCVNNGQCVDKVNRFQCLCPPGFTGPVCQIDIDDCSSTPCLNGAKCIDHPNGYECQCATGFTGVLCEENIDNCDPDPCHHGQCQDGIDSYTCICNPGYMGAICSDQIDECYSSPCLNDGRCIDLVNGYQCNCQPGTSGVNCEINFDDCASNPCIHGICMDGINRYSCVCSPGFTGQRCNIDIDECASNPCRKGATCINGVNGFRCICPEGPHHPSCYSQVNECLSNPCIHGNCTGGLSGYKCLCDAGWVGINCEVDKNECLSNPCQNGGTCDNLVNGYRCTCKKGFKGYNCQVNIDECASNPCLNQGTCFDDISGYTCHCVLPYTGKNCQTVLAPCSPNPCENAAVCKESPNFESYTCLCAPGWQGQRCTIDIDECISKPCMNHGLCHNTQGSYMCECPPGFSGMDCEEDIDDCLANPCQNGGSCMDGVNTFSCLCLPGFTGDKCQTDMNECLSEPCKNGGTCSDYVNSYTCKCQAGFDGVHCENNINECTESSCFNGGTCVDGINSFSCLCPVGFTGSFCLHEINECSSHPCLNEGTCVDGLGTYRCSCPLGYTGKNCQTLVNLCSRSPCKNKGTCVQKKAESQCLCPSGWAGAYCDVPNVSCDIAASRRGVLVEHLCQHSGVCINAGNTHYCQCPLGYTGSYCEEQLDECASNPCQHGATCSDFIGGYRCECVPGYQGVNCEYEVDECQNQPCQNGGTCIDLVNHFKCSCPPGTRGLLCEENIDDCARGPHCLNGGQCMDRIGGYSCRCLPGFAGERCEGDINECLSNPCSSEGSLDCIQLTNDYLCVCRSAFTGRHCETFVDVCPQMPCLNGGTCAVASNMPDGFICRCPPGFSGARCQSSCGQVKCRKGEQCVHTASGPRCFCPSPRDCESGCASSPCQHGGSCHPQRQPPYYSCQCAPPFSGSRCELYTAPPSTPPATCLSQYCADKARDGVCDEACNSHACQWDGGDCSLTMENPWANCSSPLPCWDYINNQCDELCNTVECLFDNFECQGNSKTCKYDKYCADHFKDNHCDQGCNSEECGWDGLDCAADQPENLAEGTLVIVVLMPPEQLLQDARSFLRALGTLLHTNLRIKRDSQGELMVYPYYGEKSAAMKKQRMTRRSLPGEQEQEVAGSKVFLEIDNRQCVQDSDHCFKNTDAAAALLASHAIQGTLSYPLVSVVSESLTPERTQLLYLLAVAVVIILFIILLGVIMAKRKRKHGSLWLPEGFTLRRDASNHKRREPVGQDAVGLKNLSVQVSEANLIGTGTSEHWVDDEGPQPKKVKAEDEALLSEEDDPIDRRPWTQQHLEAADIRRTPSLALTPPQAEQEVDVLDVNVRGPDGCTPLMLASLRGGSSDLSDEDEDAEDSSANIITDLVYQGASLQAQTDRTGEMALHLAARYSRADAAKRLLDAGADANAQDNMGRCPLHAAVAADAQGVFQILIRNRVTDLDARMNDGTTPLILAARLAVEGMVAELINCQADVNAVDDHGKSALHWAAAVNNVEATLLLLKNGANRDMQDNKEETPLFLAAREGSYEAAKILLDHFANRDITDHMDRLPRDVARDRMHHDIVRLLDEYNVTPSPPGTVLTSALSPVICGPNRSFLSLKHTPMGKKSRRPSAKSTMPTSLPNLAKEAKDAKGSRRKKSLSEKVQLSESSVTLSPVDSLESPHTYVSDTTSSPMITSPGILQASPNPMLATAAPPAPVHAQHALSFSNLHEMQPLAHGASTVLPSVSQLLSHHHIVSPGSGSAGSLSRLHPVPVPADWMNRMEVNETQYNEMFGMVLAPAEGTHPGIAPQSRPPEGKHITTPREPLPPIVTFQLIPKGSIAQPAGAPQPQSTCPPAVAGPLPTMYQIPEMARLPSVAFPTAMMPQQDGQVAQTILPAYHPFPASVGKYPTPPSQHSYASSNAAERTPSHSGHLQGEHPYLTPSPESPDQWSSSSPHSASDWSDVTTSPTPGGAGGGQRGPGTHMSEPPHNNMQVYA

As to `O=C1OCC=C[C@H]2OC34C=CCN(Cn5nnc6ccccc65)C(=O)[C@H]3N(CCCCCO)C(=O)[C@@H]4[C@@H]12` (stereo not given in full), the composite z-score is 0.4 in assay [1]; -0.629 in assay [2]; -0.0069 in assay [3]; -0.138 in assay [4]; -0.637 in assay [5]; 2.53 in [6]. In addition, the composite z-score in assay [7] was 1.16; in [9] it was -0.779; in assay [10] it was -0.396. Besides, in [8], the z-score was -0.564 (inactive).
Regarding `COc1ccc([C@H]2C[C@H]3C(Br)=C[C@@]2(CO)C(=O)[C@]32CO2)cc1`, the composite z-score in assay [1] was -0.035; in assay [2], -0.512; in [3] it was -0.0563; in assay [4], 0.0327; in [5], 0.269; in [6] it was -0.202. Moreover, the composite z-score in assay [7] is -0.333; in [9] it was 0.0716; in assay [10] it was -0.175. In addition, in assay [8], the z-score was 1.26 (inactive).
For the compound `CO[C@H]1O[C@H](CO)[C@@H](OC(=O)Nc2ccc(Br)cc2)[C@@H]2OC(=O)[C@H](Cc3cccc(Br)c3)C/C=C/C[C@@H](Cc3cccc(Br)c3)C(=O)O[C@@H]12`, the composite z-score in [1] is -0.0675; in assay [2], -0.0034; in assay [3] it was -0.135; in [4], 0.0489; in assay [5] it was 0.0333; in assay [6], 0.72. Also, the composite z-score in assay [7] was found to be 1.05; in assay [9] it was 0.388; in assay [10] it was 0.315. The z-score in [8] was 1.3 (inactive).
Regarding `O=C(O)[C@H](Cc1ccccc1)n1cc(-c2ccccc2)nn1`, the composite z-score in assay [1] is -0.37; in assay [2] it was -0.104; in assay [3], -0.0583; in [4] it was 0.399; in assay [5], 0.533; in assay [6] it was 0.0865. Further, the figures for the composite z-score in assay [7], in assay [9] and in assay [10] were 0.871, 0.328 and -0.181, respectively. Moreover, in assay [8], the z-score was 1.33 (inactive).
With `CC[C@@H]1C=C(C(=O)O)[C@H](c2cccc3ccccc23)N1S(=O)(=O)c1ccc(C)cc1`, the composite z-score in [1] was -0.0805; in assay [2], -0.26; in [3], -0.0162; in assay [4], 0.184; in assay [5], 0.709; in assay [6], 1.94. In addition, the composite z-score is 0.573 in assay [7], 0.279 in assay [9] and -0.0645 in [10]. The z-score in assay [8] is -3.41 (inactive).
As for `COCC(=C=CC[C@H](O)c1ccccc1OCCO)CCO`, the composite z-score in [1] was -0.2; in assay [2], 0.32; in assay [3], -0.0747; in [4] it was 0.225; in assay [5], -0.626; in assay [6] it was 1.24. The composite z-score was 0.857 in assay [7], -0.0019 in [9] and 0.0373 in assay [10]. Besides, the z-score in [8] was 0.212 (inactive).
Turning to `O[C@@H](Cc1ccccc1)[C@@H](/C=C/C1CC1)NCc1cccc(Cl)c1`, the composite z-score was 1.53 in assay [1]; 0.0563 in assay [2]; -0.224 in assay [3]; -0.813 in assay [4]; -1.43 in [5]; -0.146 in assay [6]. Besides, the composite z-score in [7] was -0.344; in [9] it was -0.699; in assay [10], -0.0994. In addition, the z-score in assay [8] is -0.715 (inactive).
In the case of `CC(c1ccccc1)C(O)C1C=CC2C(=O)N(C)C(=O)C2N1NC(=O)OC(C)(C)C` (stereo not given), the composite z-score in [1] worked out at 0.301; in assay [2], 0.518; in assay [3], 0.225; in assay [4], 0.626; in [5] it was 1.21; in assay [6], 1.91. Besides, the composite z-score was 1.17 in assay [7], 1.14 in assay [9] and -0.0645 in [10]. For the same compound, in assay [8], the z-score is 1.89 (inactive).
On to `C=CC[C@]1(C(=O)NCc2ccccc2)N=C(c2ccc(OCCCO)cc2)O[C@H]1c1ccccc1CN=[N+]=[N-]`, for which the composite z-score was 0.0143 in assay [1]; 0.234 in assay [2]; 0.053 in [3]; 0.505 in assay [4]; 1.54 in assay [5]; 1.05 in assay [6]. For the same compound, the composite z-score in assay [7] came to 1.11; in [9], 1.02; in assay [10] it was 0.0854. The z-score in [8] was -2.43 (inactive).
Take `CCOC(=O)C1=CC[C@@H](c2ccc(C(F)(F)F)cc2)N(S(=O)(=O)c2ccc(C)cc2)[C@H]1c1ccccc1`: the composite z-score in assay [1] was 0.371; in assay [2] it was 1.4; in assay [3], 0.0917; in [4], 0.599; in [5] it was 1.38; in assay [6], 1.3. In addition, the composite z-score in assay [7] was 1.25; in [9], 1.04; in [10], -0.0296. Also, the z-score in [8] is -0.364 (inactive).
As for `CN(C)CCCCNC(=O)[C@@H]1C[C@@H]2C(=O)N[C@@H](CCCCN)C(=O)N2[C@@H]1c1ccc(O)cc1`, the composite z-score was 0.597 in assay [1]; 0.034 in assay [2]; -0.145 in assay [3]; -0.146 in assay [4]; 0.471 in assay [5]; 0.707 in assay [6]. Also, the composite z-score came out at 1.13 in assay [7], 0.214 in [9] and 0.151 in assay [10]. In addition, the z-score in assay [8] was -0.778 (inactive).
With `CCOC(=O)C[C@H]1[C@H](OC(=O)c2ccc(-c3ccccc3)cc2)[C@@H](NC(=O)c2ccccc2)c2cc(OCCCO)ccc2N1C(=O)c1ccc2ccccc2n1`, the composite z-score was -0.168 in [1]; 0.732 in [2]; -0.105 in [3]; 0.311 in assay [4]; 0.606 in [5]; 0.742 in [6]. Further, the composite z-score in assay [7] was 0.507; in assay [9], 0.402; in assay [10], -0.0994. For the same compound, in [8], the z-score is 1.22 (inactive).
On to `C=C(CCCC)C(=O)CC[C@H](OC(=O)c1cccnc1)c1ccc(OCCO)cc1`, for which the composite z-score in [1] is 0.242; in assay [2] it was 1.4; in [3] it was -0.116; in assay [4] it was 0.149; in assay [5] it was -0.65; in [6], 0.766. For the same compound, the composite z-score in [7] was 0.761; in [9], -0.0065; in assay [10], -0.0994. Besides, the z-score in assay [8] was -0.916 (inactive).
